Our source for the Potency, activity, negative = cell killing and outcome values is PubChem BioAssay (NCATS).

For one test, the system named is MKL-1. In words: qHTS assay to identify novel small-molecules to repurpose for Merkel cell carcinoma treatment (AID 1296009). Further: nearly all actives have a fitted effect of over 60% in size. Further: potency means the concentration at half of the fitted maximal effect. As to conditions: MCC and control cell lines, CellTiter-Glo viability, 72 h; series mostly up to 46 µM. In a few lines: (§1)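 Cell viability, measured as CellTiter-Glo luminescence, was normalized between DMSO and no-cell wells. The cells had been exposed to 8- or 11-point compound dilutions for 72 hr at 37 degree celsius.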
Background: qHTS replaces the single test concentration by a dilution series.

Another test relates to MKL-2. The description is as above. As to conditions: MCC and control cell lines, CellTiter-Glo viability, 72 h; series mostly up to 46 µM. The essentials:
as §1

The subject of a further test is UISO. Described as above. The following applies: MCC and control cell lines, CellTiter-Glo viability, 72 h; series mostly up to 46 µM. The essentials: as §1
In general terms: Cellular ATP, detected with luciferase, serves as a proxy for viable cell number.

The test system of a further test is WaGa. Described as above. As to conditions: MCC and control cell lines, CellTiter-Glo viability, 72 h; series mostly up to 46 µM. In a few lines: as §1
Another test has as its system C33A. In words: Primary qHTS to identify gynecologic anti-cancer compounds using libraries of approved drugs and bioactive compounds (AID 1345084). Further: nearly all actives have a fitted effect of over 55% in size. Further: potency means the concentration at half of the fitted maximal effect. The following applies: Gynecologic cancer cell panel viability, ATPlite luminescence, 48 h; series mostly up to 57.5 µM. The essentials:
(§2)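 Measured: luminescence after ATPlite addition (15 min, RT). Exposure: 48 h, 37 C, 5% CO2.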

The test system of the next test is CAOV3. The description is as above. As to conditions: Gynecologic cancer cell panel viability, ATPlite luminescence, 48 h; series mostly up to 57.5 µM. In a few lines:
as §2

For a further test, the system named is CASKI. Described as above. The following applies: Gynecologic cancer cell panel viability, ATPlite luminescence, 48 h; series mostly up to 57.5 µM. The essentials:
as §2

The next test concerns Es-2. Described as above. As to conditions: Gynecologic cancer cell panel viability, ATPlite luminescence, 48 h; series mostly up to 57.5 µM. The essentials:
as §2

The subject of another test is HeLa. The test is described as above. As to conditions: Gynecologic cancer cell panel viability, ATPlite luminescence, 48 h; series mostly up to 57.5 µM. The essentials: as §2
The next test has as its system Hek293T. The test is described as above. As to conditions: Gynecologic cancer cell panel viability, ATPlite luminescence, 48 h, control line for the selectivity index; series mostly up to 57.5 µM. In a few lines:
as §2

The subject of a further test is JEG-3. The test is described as above. As to conditions: Gynecologic cancer cell panel viability, ATPlite luminescence, 48 h; series mostly up to 57.5 µM. In a few lines: as §2
In a further test the test system is OV90. The description is as above. The following applies: Gynecologic cancer cell panel viability, ATPlite luminescence, 48 h; series mostly up to 57.5 µM. The essentials: as §2
The subject of a further test is PA-1. The description is as above. As to conditions: Gynecologic cancer cell panel viability, ATPlite luminescence, 48 h; series mostly up to 57.5 µM. In a few lines:
as §2

The next test deals with SKOV3. The description is as above. As to conditions: Gynecologic cancer cell panel viability, ATPlite luminescence, 48 h; series mostly up to 57.5 µM. The essentials:
as §2

A further test deals with Tov-21-G. The description is as above. The following applies: Gynecologic cancer cell panel viability, ATPlite luminescence, 48 h; series mostly up to 57.5 µM. In a few lines: as §2
For another test, the system named is Tov112D. The description is as above. The following applies: Gynecologic cancer cell panel viability, ATPlite luminescence, 48 h; series mostly up to 57.5 µM. The essentials:
as §2

The nature of test [1]: Drug repurposing screens with cells derived from glioblastoma tumor samples (AID 1345199). Further: nearly all actives have a fitted effect of over 40% in size. As to conditions: GBM patient neurospheres viability, ATP luminescence, 48 h. The essentials:
(§3)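 Primary testing used CD133+ neurospheres from four GBM patients, seven concentrations, 48 h exposure and ATP-based viability; confirmation added three slower-growing patient lines.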

The test system of the next test is astro. Described as above. The following applies: viability, ATP luminescence, 48 h; series mostly up to 45.9 µM. The essentials: as §3
For the next test, the system named is MCC-26. The test is described as follows: qHTS assay to identify novel small-molecules to repurpose for Merkel cell carcinoma treatment (AID 1296009). Further: nearly all actives have a fitted effect of over 60% in size. Further: potency means the concentration at half of the fitted maximal effect. The following applies: MCC and control cell lines, CellTiter-Glo viability, 72 h; series mostly up to 46 µM. In a few lines: as §1
For another test, the system named is NIH3T3. The test is described as above. As to conditions: MCC and control cell lines, CellTiter-Glo viability, 72 h; at 44.8 µM (top of the series) unless noted. The essentials:
as §1

Where [2] appears, read: at 20 µM (top of the series), tumour line C.
Setting [3] is: at 21.2 µM (top of the series), tumour line B.
Setting [4] is: at 21.2 µM (top of the series), tumour line D.

Values joined by “and” are separate entries in the source; they are usually repeats but may differ in a detail not shown here. Equal entries are not always repeated. Results filed as inconclusive are left out. Values without a mark were called inactive. Active and inactive are the calls of the source. The call rests on the fitted dose curve; in most records, active means well fitted curve in the direction sought with a large enough effect; inconclusive means small, poorly fitted or top-dose-only effect, or another doubt; inactive means no such curve, though single readings can be large; an effect the other way counts as inactive or inconclusive.
On the % scale 0 is the no-effect control and ±100 the full control effect.

Take `COc1ccccc1OCC(O)COC(N)=O` (stereo unspecified): the Potency result in the test with MKL-1, in the test on MKL-2, in the test with UISO, with WaGa, with C33A and with CAOV3 was “inactive” in each case. For the same molecule, the Potency entry with CASKI, in the test on Es-2, with HeLa, in the test with Hek293T, with JEG-3 and in the test with OV90 was “inactive” throughout. Also, the Potency entry with PA-1, in the test on SKOV3, in the test on Tov-21-G, in the test on Tov112D and in the test with astro was “inactive” each time. For the same molecule, the activity, negative = cell killing in test [1] (setting [2]) was -0.35%; in [1] (setting [3]) it was -3.25%; in [1] (setting [4]) it was -10.3%; in test [1] (at 21.3 µM (top of the series), tumour line A), -18%.
Take `CC(C)OC(=O)OCOP(=O)(CO[C@H](C)Cn1cnc2c(N)ncnc21)OCOC(=O)OC(C)C`: the Potency result in the test with MCC-26, with MKL-1, in the test on MKL-2, in the test with WaGa, in the test with C33A and with CAOV3 was “inactive” in each case. For the same molecule, the Potency entry with CASKI, in the test with Es-2, in the test on HeLa, in the test on Hek293T, in the test on JEG-3 and in the test with OV90 was “inactive” throughout. Further, the Potency result in the test on PA-1, in the test with SKOV3, in the test with Tov-21-G, in the test on Tov112D and in the test on astro was “inactive” throughout. In addition, the activity, negative = cell killing in test [1] (at 45.9 µM (top of the series), tumour line B) was -7.36%; in [1] (at 45.9 µM (top of the series), tumour line D), -12.2%; in test [1] (at 46 µM (top of the series), tumour line A) it was -9.04%; in [1] (at 46.1 µM (top of the series), tumour line C), -6.09%.
Take `CCOC(=O)c1ccc(C#Cc2ccc3c(c2)C(C)(C)CCS3)nc1`: the Potency result in the test with MCC-26, with MKL-1, in the test with UISO, with WaGa, in the test on C33A and in the test on CAOV3 was “inactive” each time. Further, the Potency result with CASKI, with Es-2, in the test with HeLa, in the test on Hek293T, in the test on JEG-3 and with OV90 was “inactive” each time. Besides, the Potency result with PA-1, in the test on SKOV3, with Tov-21-G and in the test with Tov112D was “inactive” throughout. In the test on NIH3T3, the molecule was called inactive.
Consider `Nc1nc(=S)c2[nH]cnc2[nH]1`, for which the Potency was 20.9 µM (active) in the test on MCC-26; 2.37 µM (active) and 23.5 µM (active) with MKL-1; 7.5 µM (active) in the test with MKL-2; 1.33 µM (active) with UISO; 3.35 µM (active) and 10.5 µM (active) in the test with WaGa; 3.55 µM (active) with CASKI. Besides, the Potency was 7.08 µM (active) in the test on Es-2; 1.41 µM (active) in the test on HeLa; 3.16 µM (active) in the test on JEG-3; 8.91 µM (active) with OV90; 3.55 µM (active) in the test with PA-1; 3.55 µM (active) with Tov-21-G. In the test on Tov112D, the Potency is 1.41 µM (active). Besides, the Potency result in the test with astro was “inactive”.
Take `O=C(O)c1cn(C2CC2)c2cc(N3CCNCC3)c(F)cc2c1=O`: the Potency result with MKL-1, in the test on MKL-2, in the test with UISO, in the test with WaGa, in the test on C33A and with CAOV3 was “inactive” in each case. For the same molecule, the Potency entry in the test on CASKI, in the test with Es-2, in the test with HeLa, in the test on Hek293T, in the test with JEG-3 and in the test on OV90 was “inactive” throughout. For the same molecule, the Potency result in the test on PA-1, in the test on SKOV3, with Tov-21-G, in the test on Tov112D and in the test on astro was “inactive” in each case. In the test on NIH3T3, the result was inactive. Further, the activity, negative = cell killing in [1] (setting [2]) was -4.75%; in test [1] (setting [3]) it was -18.6%; in test [1] (setting [4]), 4.14%.
`O[C@@H](CNC[C@H](O)[C@H]1CCc2cc(F)ccc2O1)[C@@H]1CCc2cc(F)ccc2O1`: the Potency entry with MCC-26, in the test on WaGa, in the test on Hek293T and in the test with JEG-3 was “inactive” throughout. In addition, the Potency in the test with MKL-2 was 26.4 µM (active); in the test with UISO it was 23.7 µM (active); in the test with SKOV3, 22.4 µM (active).
